2 sequences from paper PMC7862700, “An all-to-all approach to the identification of sequence-specific readers for epigenetic DNA modifications on cytosine” can be followed below.

Common to all, as to test: DAPPL (digital affinity profiling via proximity ligation, sequencing); 10 mM Tris-HCl pH 7.5, 50 mM NaCl, 1 mM DTT, 4% glycerol, room temperature, 30 min; GST-TFs on glutathione beads, 16-mer random dsDNA library, 0.1% formaldehyde crosslink after washing; high values mean tight binding
Holding throughout (details): protein: recombinant; tags: N-terminal GST; dsDNA, one strand shown

One assay has as its target T1, FLI1 (Homo sapiens, UniProt Q01543 1-452).
T1 sequence: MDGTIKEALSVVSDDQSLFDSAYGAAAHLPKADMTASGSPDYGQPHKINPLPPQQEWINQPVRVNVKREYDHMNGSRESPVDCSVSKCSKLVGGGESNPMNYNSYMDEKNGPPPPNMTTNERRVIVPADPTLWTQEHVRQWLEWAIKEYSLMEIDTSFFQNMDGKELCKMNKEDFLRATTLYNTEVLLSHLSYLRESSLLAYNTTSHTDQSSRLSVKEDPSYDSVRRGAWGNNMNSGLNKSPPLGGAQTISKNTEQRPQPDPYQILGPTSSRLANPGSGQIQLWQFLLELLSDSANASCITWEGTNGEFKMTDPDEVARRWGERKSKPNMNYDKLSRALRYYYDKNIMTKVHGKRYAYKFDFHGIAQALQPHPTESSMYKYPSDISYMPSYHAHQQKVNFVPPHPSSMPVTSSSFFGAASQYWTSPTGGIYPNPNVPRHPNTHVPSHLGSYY
In a few lines: (§1)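 Human transcription factors were made in yeast as GST fusions, captured on glutathione beads and barcoded with DNA. With a tag-only sample included, the pool was incubated with 200 nmole of a random double-stranded 16-mer DNA library in Tris/NaCl/DTT/glycerol buffer at room temperature for 30 min, then crosslinked with 0.1% formaldehyde after washing, ligated by proximity, amplified and sequenced. For binding signal, each hexamer's read frequency for a factor is divided by its frequency for the tag-only sample.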

In the next assay the target is T2, ELK1 (Homo sapiens, UniProt P19419 1-428).
T2 sequence: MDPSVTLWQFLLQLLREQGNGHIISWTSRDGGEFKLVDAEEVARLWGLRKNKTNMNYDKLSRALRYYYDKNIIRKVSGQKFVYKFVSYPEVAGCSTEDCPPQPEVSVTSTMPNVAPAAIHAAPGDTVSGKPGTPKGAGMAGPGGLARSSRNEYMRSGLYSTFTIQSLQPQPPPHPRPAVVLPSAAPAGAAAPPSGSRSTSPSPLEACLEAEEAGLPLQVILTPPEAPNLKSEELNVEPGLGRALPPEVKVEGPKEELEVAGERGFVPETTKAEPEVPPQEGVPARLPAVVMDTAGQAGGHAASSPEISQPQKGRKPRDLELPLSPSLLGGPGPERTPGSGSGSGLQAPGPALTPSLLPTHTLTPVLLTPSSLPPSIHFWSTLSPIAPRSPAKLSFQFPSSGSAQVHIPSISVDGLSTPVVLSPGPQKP
In a few lines: as §1

The next assay deals with T3, GABPA (Homo sapiens, UniProt Q06546 1-454).
T3 sequence: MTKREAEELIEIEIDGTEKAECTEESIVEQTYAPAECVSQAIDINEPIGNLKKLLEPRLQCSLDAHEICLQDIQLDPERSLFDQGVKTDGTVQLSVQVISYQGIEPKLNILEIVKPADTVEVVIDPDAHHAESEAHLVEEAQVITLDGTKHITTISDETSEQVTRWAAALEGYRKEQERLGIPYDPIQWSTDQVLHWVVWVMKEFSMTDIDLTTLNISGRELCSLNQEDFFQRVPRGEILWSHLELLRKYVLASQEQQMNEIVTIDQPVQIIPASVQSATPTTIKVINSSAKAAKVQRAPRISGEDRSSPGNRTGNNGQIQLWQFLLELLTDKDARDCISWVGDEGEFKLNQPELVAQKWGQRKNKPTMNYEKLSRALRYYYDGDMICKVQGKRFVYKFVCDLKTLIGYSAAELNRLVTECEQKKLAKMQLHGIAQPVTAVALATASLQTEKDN
In a few lines:
as §1

The target in the next assay is T4, ERG (Homo sapiens, UniProt P11308 1-479).
T4 sequence: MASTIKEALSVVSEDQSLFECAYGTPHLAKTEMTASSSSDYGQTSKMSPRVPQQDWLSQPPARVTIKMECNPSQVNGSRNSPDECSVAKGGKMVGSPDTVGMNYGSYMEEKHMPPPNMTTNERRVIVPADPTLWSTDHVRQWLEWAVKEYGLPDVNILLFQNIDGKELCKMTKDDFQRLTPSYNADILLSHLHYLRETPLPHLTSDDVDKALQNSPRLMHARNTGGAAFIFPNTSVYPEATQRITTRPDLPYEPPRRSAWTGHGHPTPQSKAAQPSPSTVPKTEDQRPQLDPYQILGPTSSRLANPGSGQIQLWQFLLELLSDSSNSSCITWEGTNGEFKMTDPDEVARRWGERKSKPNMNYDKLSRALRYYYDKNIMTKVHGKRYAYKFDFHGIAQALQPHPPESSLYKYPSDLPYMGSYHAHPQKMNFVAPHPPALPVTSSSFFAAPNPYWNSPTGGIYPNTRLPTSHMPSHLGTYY
In a few lines: as §1

For another assay, the target named is ELF1 (Homo sapiens, UniProt P32519 1-619). In a few lines: as §1
In another assay the target is T5, EHF (Homo sapiens, UniProt Q9NZC4 1-300).
T5 sequence: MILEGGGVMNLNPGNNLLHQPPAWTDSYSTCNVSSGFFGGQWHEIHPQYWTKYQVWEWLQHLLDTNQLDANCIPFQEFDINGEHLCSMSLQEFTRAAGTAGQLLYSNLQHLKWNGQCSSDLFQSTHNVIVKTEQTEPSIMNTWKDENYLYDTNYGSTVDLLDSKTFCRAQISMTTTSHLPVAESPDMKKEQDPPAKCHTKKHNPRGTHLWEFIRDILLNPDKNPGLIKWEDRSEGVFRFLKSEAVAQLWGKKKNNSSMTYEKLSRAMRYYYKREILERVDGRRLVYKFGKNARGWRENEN
In a few lines: as §1

The next assay concerns the target SPI1 (Homo sapiens, UniProt P17947 1-270). In a few lines:
as §1

Another assay deals with SPIB (Homo sapiens, UniProt Q01892 1-262). In a few lines:
as §1

Another assay has as its target T6, ELK3 (Homo sapiens, UniProt P41970 1-407).
T6 sequence: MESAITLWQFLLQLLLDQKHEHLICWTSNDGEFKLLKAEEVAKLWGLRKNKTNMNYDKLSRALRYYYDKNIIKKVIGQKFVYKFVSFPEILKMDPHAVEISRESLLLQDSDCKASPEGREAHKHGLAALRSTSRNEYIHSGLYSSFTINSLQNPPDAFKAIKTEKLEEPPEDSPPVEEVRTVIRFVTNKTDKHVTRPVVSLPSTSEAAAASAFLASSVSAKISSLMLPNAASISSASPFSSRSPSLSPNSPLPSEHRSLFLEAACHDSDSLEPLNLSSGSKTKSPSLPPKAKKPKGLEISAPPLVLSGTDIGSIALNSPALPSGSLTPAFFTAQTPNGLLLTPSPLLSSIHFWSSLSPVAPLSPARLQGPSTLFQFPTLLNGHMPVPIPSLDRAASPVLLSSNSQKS
In a few lines:
as §1

Another assay has as its target T7, FEV (Homo sapiens, UniProt Q99581 1-238).
T7 sequence: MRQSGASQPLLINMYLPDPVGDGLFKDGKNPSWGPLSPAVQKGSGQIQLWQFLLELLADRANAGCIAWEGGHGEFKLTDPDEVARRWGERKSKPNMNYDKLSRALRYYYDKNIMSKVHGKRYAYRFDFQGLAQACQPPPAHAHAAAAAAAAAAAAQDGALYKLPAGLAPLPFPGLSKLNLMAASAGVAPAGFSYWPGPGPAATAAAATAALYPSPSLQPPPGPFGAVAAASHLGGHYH
In a few lines:
as §1

The target of the next assay is ETV5 (Homo sapiens, UniProt P41161 1-510). In a few lines: as §1
For a further assay, the target named is T8, SPIC (Homo sapiens, UniProt Q8N5J4 1-248).
T8 sequence: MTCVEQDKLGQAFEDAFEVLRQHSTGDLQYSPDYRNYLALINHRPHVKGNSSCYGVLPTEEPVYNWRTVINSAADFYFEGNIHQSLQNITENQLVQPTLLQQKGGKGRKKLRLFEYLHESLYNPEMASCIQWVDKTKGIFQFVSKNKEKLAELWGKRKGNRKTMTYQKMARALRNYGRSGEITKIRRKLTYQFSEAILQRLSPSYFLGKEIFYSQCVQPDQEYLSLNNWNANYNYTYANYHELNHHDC
In a few lines:
as §1

Another assay has as its target ELF4 (Homo sapiens, UniProt Q99607 1-663). In a few lines:
as §1

Another assay deals with T9, ELK4 (Homo sapiens, UniProt P28324-2 1-405).
T9 sequence: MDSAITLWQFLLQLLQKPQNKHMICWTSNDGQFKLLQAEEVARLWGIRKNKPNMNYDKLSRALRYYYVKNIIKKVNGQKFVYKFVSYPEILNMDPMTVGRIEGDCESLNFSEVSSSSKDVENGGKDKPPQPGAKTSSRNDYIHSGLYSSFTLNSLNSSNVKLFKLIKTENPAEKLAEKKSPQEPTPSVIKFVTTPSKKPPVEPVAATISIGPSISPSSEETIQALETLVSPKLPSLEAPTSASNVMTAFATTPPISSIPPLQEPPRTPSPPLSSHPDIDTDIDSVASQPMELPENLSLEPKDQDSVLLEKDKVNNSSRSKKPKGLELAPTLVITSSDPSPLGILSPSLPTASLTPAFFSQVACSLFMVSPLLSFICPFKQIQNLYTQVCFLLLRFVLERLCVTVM
In a few lines:
as §1

The target of the next assay is T10, ETV2 (Homo sapiens, UniProt O00321 1-342).
T10 sequence: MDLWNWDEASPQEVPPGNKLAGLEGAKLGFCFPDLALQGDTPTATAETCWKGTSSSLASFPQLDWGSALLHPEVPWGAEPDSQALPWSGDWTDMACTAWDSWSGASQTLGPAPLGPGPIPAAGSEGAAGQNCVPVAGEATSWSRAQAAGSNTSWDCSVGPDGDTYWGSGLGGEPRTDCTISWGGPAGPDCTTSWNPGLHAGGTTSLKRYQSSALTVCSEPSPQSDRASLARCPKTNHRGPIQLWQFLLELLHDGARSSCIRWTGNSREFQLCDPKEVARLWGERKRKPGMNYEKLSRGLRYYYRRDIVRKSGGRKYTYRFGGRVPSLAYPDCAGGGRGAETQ
In a few lines:
as §1

For the next assay, the target named is ETV1 (Homo sapiens, UniProt P50549 1-477). In a few lines: as §1
Chain of ETV1 (P50549 whole entry): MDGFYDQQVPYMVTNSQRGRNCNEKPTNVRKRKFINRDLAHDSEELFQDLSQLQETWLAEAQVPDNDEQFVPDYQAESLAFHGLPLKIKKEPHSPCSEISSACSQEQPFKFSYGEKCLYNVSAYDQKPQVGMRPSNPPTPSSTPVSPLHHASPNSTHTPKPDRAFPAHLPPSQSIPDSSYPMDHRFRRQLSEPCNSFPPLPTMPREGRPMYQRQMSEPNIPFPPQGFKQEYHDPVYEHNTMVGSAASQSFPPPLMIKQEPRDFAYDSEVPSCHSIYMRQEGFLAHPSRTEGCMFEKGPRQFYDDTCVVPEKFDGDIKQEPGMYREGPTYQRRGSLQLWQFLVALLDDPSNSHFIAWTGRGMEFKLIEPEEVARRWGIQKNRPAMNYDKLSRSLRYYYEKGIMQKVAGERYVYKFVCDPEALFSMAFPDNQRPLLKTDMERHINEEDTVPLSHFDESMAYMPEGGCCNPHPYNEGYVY

Chain of ELF4 (Q99607 whole entry): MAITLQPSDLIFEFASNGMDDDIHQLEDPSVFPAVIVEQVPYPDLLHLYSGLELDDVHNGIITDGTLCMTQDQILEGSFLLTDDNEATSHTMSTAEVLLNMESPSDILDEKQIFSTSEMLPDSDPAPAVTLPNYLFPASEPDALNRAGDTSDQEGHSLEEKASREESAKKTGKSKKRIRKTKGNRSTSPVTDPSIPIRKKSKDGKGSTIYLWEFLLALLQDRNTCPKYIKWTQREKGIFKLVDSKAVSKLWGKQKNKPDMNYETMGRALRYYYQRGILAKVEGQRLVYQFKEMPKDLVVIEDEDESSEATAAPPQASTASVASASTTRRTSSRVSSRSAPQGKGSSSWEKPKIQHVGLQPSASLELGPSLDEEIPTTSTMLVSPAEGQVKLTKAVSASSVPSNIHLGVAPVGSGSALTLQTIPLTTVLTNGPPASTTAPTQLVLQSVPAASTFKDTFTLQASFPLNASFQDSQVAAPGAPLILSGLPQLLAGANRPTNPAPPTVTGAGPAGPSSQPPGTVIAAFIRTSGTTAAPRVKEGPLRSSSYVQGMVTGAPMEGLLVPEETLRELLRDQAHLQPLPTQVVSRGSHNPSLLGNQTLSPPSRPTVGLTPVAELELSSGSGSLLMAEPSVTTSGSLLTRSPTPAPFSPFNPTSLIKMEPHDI
Chain of ETV5 (P41161 whole entry): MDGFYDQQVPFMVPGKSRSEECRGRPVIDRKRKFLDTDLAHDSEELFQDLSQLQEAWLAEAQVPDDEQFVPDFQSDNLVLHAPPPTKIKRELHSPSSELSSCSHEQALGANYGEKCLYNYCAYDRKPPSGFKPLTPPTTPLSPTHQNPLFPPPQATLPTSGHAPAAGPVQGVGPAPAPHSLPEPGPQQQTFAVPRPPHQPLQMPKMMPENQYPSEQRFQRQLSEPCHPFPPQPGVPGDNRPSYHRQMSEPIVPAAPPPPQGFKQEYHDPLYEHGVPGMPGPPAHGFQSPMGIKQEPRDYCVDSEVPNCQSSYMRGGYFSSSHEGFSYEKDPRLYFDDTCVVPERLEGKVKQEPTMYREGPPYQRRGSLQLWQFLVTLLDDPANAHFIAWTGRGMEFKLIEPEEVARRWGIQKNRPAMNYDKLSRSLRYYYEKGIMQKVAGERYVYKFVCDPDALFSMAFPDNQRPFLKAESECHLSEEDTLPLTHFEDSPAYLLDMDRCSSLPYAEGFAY
Chain of ELF1 (P32519 whole entry): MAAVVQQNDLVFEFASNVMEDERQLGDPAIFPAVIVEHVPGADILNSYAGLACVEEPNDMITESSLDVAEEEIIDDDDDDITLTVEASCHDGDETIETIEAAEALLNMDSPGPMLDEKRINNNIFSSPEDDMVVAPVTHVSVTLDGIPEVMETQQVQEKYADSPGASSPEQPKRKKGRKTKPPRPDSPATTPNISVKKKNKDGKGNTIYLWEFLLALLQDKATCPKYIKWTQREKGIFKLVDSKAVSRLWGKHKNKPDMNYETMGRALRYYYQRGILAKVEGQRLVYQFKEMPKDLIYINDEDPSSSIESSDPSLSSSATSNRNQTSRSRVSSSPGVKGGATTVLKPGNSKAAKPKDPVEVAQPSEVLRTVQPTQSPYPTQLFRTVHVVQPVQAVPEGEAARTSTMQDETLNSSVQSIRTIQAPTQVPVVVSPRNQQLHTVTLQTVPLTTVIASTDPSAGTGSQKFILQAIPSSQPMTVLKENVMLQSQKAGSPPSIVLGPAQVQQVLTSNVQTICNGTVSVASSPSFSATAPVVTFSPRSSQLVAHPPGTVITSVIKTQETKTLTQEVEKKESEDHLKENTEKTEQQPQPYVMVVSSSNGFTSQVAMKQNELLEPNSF
Chain of SPIB (Q01892 whole entry): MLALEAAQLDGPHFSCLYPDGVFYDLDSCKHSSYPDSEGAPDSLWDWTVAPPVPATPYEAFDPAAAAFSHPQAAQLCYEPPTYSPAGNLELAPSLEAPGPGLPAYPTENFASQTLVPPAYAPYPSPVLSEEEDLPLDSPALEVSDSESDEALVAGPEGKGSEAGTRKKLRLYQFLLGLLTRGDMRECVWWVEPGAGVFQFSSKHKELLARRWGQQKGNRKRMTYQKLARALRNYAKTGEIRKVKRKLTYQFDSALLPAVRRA

For the sequence CCCATG, the binding signal with FLI1 is 1.06 fold enrichment (6-mer frequency, TF over GST control); in the assay with ELK1 it was 1 fold enrichment (6-mer frequency, TF over GST control); with GABPA, 1.22 fold enrichment (6-mer frequency, TF over GST control); in the assay with ERG, 1.19 fold enrichment (6-mer frequency, TF over GST control); with ELF1 it was 1.15 fold enrichment (6-mer frequency, TF over GST control); with EHF, 1.11 fold enrichment (6-mer frequency, TF over GST control). Also, the binding signal with SPI1 is 1.14 fold enrichment (6-mer frequency, TF over GST control); in the assay with SPIB, 1.15 fold enrichment (6-mer frequency, TF over GST control); in the assay with ELK3, 1.13 fold enrichment (6-mer frequency, TF over GST control); in the assay with FEV, 1.06 fold enrichment (6-mer frequency, TF over GST control); with ETV5, 1.09 fold enrichment (6-mer frequency, TF over GST control); in the assay with SPIC, 1.02 fold enrichment (6-mer frequency, TF over GST control). The binding signal is 1.12 fold enrichment (6-mer frequency, TF over GST control) with ELF4; 1.18 fold enrichment (6-mer frequency, TF over GST control) with ELK4; 1.02 fold enrichment (6-mer frequency, TF over GST control) with ETV2; 1.01 fold enrichment (6-mer frequency, TF over GST control) in the assay with ETV1.

In the case of ACACTC, the binding signal is 1.04 fold enrichment (6-mer frequency, TF over GST control) in the assay with FLI1; 1.1 fold enrichment (6-mer frequency, TF over GST control) with ELK1; 1.15 fold enrichment (6-mer frequency, TF over GST control) with GABPA; 1.08 fold enrichment (6-mer frequency, TF over GST control) in the assay with ERG; 1.12 fold enrichment (6-mer frequency, TF over GST control) with ELF1; 1.14 fold enrichment (6-mer frequency, TF over GST control) with EHF. For the same sequence, the binding signal was 1.09 fold enrichment (6-mer frequency, TF over GST control) in the assay with SPI1; 1.15 fold enrichment (6-mer frequency, TF over GST control) with SPIB; 1.19 fold enrichment (6-mer frequency, TF over GST control) with ELK3; 1.12 fold enrichment (6-mer frequency, TF over GST control) in the assay with FEV; 1.04 fold enrichment (6-mer frequency, TF over GST control) with ETV5; 1.01 fold enrichment (6-mer frequency, TF over GST control) with SPIC. The binding signal with ELF4 is 1.14 fold enrichment (6-mer frequency, TF over GST control); in the assay with ELK4, 1.19 fold enrichment (6-mer frequency, TF over GST control); in the assay with ETV2, 1.11 fold enrichment (6-mer frequency, TF over GST control); with ETV1, 1.07 fold enrichment (6-mer frequency, TF over GST control).
